# Columns and labels:
# Experiment in all cases: DAPPL (digital affinity profiling via proximity ligation, sequencing); 10 mM Tris-HCl pH 7.5, 50 mM NaCl, 1 mM DTT, 4% glycerol, room temperature, 30 min; GST-TFs on glutathione beads, 16-mer random dsDNA library, 0.1% formaldehyde crosslink after washing; high values mean tight binding
# Details in all cases: protein: recombinant; tags: N-terminal GST; dsDNA, one strand shown
# [1] = molecular target: T1, ELK1 (Homo sapiens, UniProt P19419 1-428)
# T1 sequence: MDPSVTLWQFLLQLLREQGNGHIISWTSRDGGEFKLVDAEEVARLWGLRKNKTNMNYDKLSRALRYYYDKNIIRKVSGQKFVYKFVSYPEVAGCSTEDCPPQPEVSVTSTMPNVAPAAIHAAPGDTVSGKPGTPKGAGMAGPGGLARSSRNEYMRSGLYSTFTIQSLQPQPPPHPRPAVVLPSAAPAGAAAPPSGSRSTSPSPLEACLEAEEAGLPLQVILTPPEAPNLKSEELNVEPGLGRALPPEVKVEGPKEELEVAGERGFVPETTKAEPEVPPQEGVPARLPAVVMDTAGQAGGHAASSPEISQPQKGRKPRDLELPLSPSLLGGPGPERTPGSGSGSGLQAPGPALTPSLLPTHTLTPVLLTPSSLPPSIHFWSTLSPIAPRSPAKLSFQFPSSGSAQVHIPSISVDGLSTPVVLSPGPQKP
# Method in brief: (§1)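 A tag-only sample was pooled with DNA-barcoded human transcription factors that had been expressed in yeast as GST fusions and captured on glutathione beads. The pools were incubated for 30 min at room temperature with 200 nmole of a random double-stranded 16-mer DNA library in Tris/NaCl/DTT/glycerol buffer, then washed, crosslinked with 0.1% formaldehyde, proximity-ligated (BsaI/T4 ligase, 1 h, 37 °C), PCR-amplified and sequenced on an Illumina NextSeq500. Binding signal is each hexamer's read frequency for a factor divided by its frequency for the tag-only sample.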
# [2] = molecular target: T2, ERG (Homo sapiens, UniProt P11308 1-479)
# T2 sequence: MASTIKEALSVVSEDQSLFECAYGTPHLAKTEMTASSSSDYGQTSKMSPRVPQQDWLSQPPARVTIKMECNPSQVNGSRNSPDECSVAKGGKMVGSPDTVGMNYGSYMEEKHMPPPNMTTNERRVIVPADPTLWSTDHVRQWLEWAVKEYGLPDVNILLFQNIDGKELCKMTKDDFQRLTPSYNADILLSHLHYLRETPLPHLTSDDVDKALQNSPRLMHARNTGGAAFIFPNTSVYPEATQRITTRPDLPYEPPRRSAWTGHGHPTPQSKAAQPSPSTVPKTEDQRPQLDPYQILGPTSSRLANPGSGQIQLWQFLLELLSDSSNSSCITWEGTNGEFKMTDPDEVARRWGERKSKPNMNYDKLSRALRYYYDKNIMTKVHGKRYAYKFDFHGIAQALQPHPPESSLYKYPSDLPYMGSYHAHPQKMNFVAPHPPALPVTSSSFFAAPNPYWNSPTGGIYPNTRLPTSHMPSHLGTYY
# Method in brief: as §1
# [3] = molecular target: T3, EHF (Homo sapiens, UniProt Q9NZC4 1-300)
# T3 sequence: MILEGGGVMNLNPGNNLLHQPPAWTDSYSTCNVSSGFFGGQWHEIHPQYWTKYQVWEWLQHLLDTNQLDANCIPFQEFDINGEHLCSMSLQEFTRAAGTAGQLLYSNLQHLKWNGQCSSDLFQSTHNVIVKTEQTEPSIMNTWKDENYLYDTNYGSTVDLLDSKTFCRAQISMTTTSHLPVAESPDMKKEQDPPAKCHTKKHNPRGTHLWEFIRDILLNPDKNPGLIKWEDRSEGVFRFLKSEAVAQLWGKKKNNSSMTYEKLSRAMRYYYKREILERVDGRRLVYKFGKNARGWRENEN
# Method in brief: as §1
# [4] = molecular target: SPIB (Homo sapiens, UniProt Q01892 1-262)
# Sequence of SPIB (Q01892 whole entry): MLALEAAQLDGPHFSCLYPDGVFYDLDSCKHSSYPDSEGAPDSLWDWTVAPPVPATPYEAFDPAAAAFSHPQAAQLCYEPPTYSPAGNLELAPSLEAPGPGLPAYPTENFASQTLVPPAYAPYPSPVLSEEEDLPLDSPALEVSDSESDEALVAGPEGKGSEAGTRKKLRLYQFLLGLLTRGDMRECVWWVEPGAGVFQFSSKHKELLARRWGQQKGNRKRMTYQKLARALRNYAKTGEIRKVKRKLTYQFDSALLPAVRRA
# Method in brief: as §1
# [5] = molecular target: T4, FEV (Homo sapiens, UniProt Q99581 1-238)
# T4 sequence: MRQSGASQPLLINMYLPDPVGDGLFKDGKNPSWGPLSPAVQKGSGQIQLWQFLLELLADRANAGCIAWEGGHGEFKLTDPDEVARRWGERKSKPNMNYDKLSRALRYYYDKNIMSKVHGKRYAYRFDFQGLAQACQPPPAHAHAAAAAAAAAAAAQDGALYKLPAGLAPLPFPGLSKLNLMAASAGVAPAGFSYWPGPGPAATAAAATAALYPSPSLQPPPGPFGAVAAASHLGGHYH
# Method in brief: as §1
# [6] = molecular target: ELF4 (Homo sapiens, UniProt Q99607 1-663)
# Sequence of ELF4 (Q99607 whole entry): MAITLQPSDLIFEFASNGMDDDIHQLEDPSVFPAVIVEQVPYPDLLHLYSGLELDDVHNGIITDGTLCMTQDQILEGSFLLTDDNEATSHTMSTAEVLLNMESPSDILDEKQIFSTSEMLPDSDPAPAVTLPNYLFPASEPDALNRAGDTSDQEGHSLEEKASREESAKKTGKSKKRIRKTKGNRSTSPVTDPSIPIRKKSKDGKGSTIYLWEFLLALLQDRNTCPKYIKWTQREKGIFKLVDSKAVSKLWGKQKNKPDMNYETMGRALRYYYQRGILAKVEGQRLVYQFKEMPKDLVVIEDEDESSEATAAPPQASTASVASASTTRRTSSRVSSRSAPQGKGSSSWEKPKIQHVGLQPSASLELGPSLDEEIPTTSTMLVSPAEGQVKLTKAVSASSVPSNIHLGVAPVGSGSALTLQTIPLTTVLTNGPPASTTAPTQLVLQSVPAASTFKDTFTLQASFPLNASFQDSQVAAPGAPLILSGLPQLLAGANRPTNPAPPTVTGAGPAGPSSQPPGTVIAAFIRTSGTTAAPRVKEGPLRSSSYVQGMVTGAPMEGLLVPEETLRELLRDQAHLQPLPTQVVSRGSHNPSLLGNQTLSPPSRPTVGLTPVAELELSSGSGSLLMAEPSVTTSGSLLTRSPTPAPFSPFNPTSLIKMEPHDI
# Method in brief: as §1
# [7] = molecular target: T5, ELK4 (Homo sapiens, UniProt P28324-2 1-405)
# T5 sequence: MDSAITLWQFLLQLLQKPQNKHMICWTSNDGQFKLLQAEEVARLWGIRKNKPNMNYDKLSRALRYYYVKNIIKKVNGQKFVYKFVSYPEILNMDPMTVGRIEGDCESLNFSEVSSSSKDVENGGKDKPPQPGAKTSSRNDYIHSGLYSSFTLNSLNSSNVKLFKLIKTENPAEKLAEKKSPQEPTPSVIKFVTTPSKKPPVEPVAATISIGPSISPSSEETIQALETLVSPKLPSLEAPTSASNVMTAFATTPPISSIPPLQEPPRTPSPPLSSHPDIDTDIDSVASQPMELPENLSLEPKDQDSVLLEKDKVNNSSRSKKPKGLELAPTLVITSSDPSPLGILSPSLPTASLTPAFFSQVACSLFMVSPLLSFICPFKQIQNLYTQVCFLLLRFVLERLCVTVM
# Method in brief: as §1
# [8] = molecular target: T6, ETV2 (Homo sapiens, UniProt O00321 1-342)
# T6 sequence: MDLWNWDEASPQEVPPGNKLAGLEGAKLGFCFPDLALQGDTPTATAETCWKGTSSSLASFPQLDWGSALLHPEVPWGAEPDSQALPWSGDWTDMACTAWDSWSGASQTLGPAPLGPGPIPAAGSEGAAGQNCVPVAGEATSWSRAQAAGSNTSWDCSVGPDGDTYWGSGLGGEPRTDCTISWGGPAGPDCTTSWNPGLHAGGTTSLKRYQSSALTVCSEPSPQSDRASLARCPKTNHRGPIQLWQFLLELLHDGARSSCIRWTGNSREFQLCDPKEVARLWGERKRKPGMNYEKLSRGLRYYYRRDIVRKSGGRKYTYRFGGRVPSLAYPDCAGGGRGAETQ
# Method in brief: as §1
# [9] = molecular target: ETV1 (Homo sapiens, UniProt P50549 1-477)
# Sequence of ETV1 (P50549 whole entry): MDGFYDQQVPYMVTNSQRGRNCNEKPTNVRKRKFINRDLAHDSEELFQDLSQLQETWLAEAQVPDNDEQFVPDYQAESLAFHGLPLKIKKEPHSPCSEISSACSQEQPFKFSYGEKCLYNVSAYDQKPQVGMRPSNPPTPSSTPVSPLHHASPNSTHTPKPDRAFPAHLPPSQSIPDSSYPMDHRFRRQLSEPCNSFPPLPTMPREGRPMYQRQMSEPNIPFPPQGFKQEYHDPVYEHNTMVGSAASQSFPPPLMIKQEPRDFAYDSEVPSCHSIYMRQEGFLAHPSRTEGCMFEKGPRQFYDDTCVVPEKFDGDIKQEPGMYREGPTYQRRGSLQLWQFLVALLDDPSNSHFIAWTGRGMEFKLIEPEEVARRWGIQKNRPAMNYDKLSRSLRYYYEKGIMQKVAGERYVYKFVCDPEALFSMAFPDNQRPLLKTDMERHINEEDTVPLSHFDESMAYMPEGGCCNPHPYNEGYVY
# Method in brief: as §1
# [10] = molecular target: T7, ERF (Homo sapiens, UniProt P50548 1-548)
# T7 sequence: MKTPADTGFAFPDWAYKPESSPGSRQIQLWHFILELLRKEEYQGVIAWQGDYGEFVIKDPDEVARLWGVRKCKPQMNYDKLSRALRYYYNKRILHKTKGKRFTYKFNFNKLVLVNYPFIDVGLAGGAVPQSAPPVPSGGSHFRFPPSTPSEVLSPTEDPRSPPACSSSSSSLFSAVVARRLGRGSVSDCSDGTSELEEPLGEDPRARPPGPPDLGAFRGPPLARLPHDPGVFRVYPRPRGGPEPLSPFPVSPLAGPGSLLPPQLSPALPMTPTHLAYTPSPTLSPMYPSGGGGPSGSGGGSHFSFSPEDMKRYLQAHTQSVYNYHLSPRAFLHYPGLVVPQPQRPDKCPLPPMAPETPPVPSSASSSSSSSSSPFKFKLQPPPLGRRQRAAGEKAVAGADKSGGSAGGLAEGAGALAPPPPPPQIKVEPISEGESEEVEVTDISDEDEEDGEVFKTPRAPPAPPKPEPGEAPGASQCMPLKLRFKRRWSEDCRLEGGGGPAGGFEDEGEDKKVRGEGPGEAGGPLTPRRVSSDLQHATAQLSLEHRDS
# Method in brief: as §1
# [11] = molecular target: T8, ETV3L (Homo sapiens, UniProt Q6ZN32 1-361)
# T8 sequence: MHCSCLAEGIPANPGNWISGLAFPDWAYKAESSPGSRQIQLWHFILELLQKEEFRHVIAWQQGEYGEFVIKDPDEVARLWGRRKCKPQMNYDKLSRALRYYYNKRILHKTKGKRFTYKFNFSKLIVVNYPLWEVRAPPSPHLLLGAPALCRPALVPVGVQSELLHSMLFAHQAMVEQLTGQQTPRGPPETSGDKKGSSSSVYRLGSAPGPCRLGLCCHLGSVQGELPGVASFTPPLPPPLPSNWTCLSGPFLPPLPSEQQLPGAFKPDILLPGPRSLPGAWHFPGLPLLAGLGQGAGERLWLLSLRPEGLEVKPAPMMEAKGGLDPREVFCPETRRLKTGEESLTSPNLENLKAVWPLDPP
# Method in brief: as §1
# [12] = molecular target: T9, ETS2 (Homo sapiens, UniProt P15036 1-469)
# T9 sequence: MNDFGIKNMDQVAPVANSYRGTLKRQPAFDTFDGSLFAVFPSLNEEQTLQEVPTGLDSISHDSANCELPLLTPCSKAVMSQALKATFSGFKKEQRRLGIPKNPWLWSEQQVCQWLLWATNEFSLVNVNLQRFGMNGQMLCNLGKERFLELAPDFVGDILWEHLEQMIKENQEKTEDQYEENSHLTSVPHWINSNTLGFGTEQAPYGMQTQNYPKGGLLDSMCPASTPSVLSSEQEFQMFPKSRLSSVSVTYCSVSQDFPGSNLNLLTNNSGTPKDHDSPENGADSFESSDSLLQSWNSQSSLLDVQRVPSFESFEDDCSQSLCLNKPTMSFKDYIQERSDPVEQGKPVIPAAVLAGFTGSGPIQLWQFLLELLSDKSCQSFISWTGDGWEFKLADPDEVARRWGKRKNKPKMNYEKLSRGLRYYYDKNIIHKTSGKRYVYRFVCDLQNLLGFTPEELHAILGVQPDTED
# Method in brief: as §1
# [13] = molecular target: T10, SPDEF (Homo sapiens, UniProt O95238 1-335)
# T10 sequence: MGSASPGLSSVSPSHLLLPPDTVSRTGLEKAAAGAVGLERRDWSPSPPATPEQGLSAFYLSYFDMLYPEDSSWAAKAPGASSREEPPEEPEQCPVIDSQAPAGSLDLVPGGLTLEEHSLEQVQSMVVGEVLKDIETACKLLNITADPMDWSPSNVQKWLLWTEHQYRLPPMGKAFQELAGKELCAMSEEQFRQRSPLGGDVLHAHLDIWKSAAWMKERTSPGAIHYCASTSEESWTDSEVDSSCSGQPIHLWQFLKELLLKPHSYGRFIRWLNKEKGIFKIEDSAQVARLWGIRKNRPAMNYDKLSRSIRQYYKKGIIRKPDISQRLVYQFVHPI
# Method in brief: as §1
# [14] = molecular target: T11, ETV7 (Homo sapiens, UniProt Q9Y603 1-341)
# T11 sequence: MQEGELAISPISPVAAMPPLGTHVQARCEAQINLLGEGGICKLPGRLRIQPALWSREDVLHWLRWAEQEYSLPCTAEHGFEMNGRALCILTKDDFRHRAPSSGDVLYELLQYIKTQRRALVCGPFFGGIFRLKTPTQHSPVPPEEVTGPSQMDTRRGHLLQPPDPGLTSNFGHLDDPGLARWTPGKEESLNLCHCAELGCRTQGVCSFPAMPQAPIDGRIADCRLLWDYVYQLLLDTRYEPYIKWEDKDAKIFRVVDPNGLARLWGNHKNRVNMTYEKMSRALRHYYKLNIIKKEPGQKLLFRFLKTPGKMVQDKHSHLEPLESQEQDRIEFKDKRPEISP
# Method in brief: as §1
# [15] = molecular target: T12, ETV3 (Homo sapiens, UniProt P41162-2 1-143)
# T12 sequence: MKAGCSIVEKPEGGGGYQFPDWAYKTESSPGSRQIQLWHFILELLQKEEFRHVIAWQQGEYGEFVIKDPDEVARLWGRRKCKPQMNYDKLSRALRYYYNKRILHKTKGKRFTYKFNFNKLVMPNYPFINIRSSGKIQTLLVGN
# Method in brief: as §1
sequence,measurement,setting,value
ACACCG,binding signal,[1],"1.05 fold enrichment (6-mer frequency, TF over GST control)"
same,binding signal,[2],"1.13 fold enrichment (6-mer frequency, TF over GST control)"
same,binding signal,[3],"1.03 fold enrichment (6-mer frequency, TF over GST control)"
same,binding signal,[4],"1.06 fold enrichment (6-mer frequency, TF over GST control)"
same,binding signal,[5],"1.26 fold enrichment (6-mer frequency, TF over GST control)"
same,binding signal,[6],"1.11 fold enrichment (6-mer frequency, TF over GST control)"
same,binding signal,[7],"1.03 fold enrichment (6-mer frequency, TF over GST control)"
same,binding signal,[8],"1.03 fold enrichment (6-mer frequency, TF over GST control)"
same,binding signal,[9],"1.09 fold enrichment (6-mer frequency, TF over GST control)"
same,binding signal,[10],"1 fold enrichment (6-mer frequency, TF over GST control)"
same,binding signal,[11],"1.04 fold enrichment (6-mer frequency, TF over GST control)"
same,binding signal,[12],"1.07 fold enrichment (6-mer frequency, TF over GST control)"
same,binding signal,[13],"1.09 fold enrichment (6-mer frequency, TF over GST control)"
same,binding signal,[14],"1.01 fold enrichment (6-mer frequency, TF over GST control)"
same,binding signal,[15],"1.03 fold enrichment (6-mer frequency, TF over GST control)"
